{"source": "PubChem BioAssay (Tox21)", "note": "Values joined by “and” are separate entries in the source; they are usually repeats but may differ in a detail not shown here. Identical values can stand only once. Inconclusive results are not listed. Active and inactive are the calls of the source. Calls follow the shape of the dose curve; as a rule, active = well fitted inhibition curve with a large enough effect in the repeat runs; inconclusive = weak or mixed curves; inactive = no such curve, though single readings can be large or run the other way. Potency is read from the fitted curve at half-maximal effect.", "data": [{"biological_target": "Cytochrome P450 2D6 (Homo sapiens) (UniProt P10635)", "sequence (P10635 whole entry, looked up)": "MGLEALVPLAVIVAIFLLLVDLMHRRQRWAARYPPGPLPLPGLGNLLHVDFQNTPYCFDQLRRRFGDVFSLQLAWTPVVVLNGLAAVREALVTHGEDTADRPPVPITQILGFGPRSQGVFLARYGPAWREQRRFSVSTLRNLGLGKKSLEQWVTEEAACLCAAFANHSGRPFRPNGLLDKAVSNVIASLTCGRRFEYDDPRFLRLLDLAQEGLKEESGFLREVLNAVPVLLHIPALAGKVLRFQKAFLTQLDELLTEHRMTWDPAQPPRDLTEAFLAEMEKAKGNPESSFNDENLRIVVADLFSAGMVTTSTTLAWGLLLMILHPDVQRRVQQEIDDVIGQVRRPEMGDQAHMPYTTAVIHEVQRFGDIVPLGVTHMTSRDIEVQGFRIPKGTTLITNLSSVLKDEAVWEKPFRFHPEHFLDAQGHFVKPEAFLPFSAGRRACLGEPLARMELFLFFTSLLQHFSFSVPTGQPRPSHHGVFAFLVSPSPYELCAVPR", "assay": "Cytochrome P450 Family 2 Subfamily D Member 6 (CYP2D6) small molecule antagonists: luciferase reporter qHTS assay (AID 1671196); also: nearly all actives have a fitted effect of over 50% in size", "conditions": "P450-Glo CYP2D6 enzyme assay, luciferin luminescence, 1 h; series mostly up to 115 µM", "in_short": "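Enzyme and proluciferin substrate were first combined with test chemical for 10 min at room temperature. Adding NADPH regeneration solution started a 1 h reaction, stopped with luciferin detection reagent and read by luminescence 20 min later.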", "values": [{"smiles": "Nc1ccc(Sc2ccc(N)cc2)cc1", "Potency": "31.7 µM (active)"}, {"smiles": "Oc1ccccc1Br", "Potency": "inactive"}, {"smiles": "COc1ccc(N)cc1N", "Potency": "10.3 µM (active) and 17.1 µM (active)"}, {"smiles": "CC(C)CCCCCOC(=O)c1ccccc1C(=O)OCCCCCC(C)C", "Potency": "27.9 µM (active)"}, {"smiles": "O=[N+]([O-])c1c2ccccc2cc2ccccc12", "Potency": "2.22 µM (active)"}, {"smiles": "S=C=Nc1cccc2ccccc12", "Potency": "14 µM (active)"}, {"smiles": "CC(C)C(=O)Cl", "Potency": "inactive"}, {"smiles": "O=C(O)c1cc[c]([Hg][Cl])cc1", "Potency": "12.6 µM (active)"}, {"smiles": "O=C/C(Cl)=C(/Cl)C(=O)O", "Potency": "inactive"}, {"smiles": "CC(=[OH+])/C=C(/C)[O-].CC(=[OH+])/C=C(\\C)[O-].CC(=[OH+])/C=C(\\C)[O-].[Al]", "Potency": "inactive"}, {"smiles": "CCOC(=O)C1(c2ccccc2)CCN(CCC(C#N)(c2ccccc2)c2ccccc2)CC1", "Potency": "4.9 µM (active)"}, {"smiles": "CCOP(=O)(NC(C)C)Oc1ccc(SC)c(C)c1", "note": "(stereo not drawn)", "Potency": "5.02 µM (active)"}, {"smiles": "Oc1ccc2ccc3cccc4ccc1c2c34", "Potency": "inactive"}, {"smiles": "CN(CCCC(O)c1cccnc1)N=O", "note": "(stereo not drawn)", "Potency": "inactive"}, {"smiles": "C[C@]12CC[C@@H]3c4ccc(OC(=O)N(CCCl)CCCl)cc4CC[C@H]3[C@@H]1CC[C@@H]2O", "Potency": "inactive"}, {"smiles": "COc1ccc(/C(=C/C(=O)N2CCOCC2)c2ccc(Cl)cc2)cc1OC", "Potency": "inactive"}, {"smiles": "CC(C)[C@H](C(=O)OC(C#N)c1cccc(Oc2ccccc2)c1)c1ccc(OC(F)F)cc1", "note": "(stereo partly drawn)", "Potency": "5.03 µM (active)"}, {"smiles": "O=[N+]([O-])c1ccc2ccc3cccc4ccc1c2c34", "Potency": "31.7 µM (active)"}, {"smiles": "Oc1ccc(C2(c3ccc(O)cc3)c3ccccc3-c3ccccc32)cc1", "Potency": "79.6 µM (active)"}, {"smiles": "N#CSCSC#N", "Potency": "inactive"}, {"smiles": "BrCBr", "Potency": "inactive"}, {"smiles": "ClC(Cl)=C(c1ccc(Cl)cc1)c1ccc(Cl)cc1", "Potency": "inactive"}, {"smiles": "CC(Cl)CN(C)C", "note": "(stereo not drawn)", "Potency": "inactive"}, {"smiles": "O=C1C=CC(=O)c2ccccc21", "Potency": "15.9 µM (active)"}, {"smiles": "C[C@]12CC[C@H](O)C[C@H]1CC[C@@H]1[C@@H]2C[C@@H](O)[C@]2(C)[C@@H](C3=CC(=O)OC3)CC[C@]12O", "Potency": "inactive"}, {"smiles": "COc1ccc(OC)c(CC(C)N)c1", "note": "(stereo not drawn)", "Potency": "7.62 µM (active)"}, {"smiles": "CCCCOP(=O)(CCCC)OCCCC", "Potency": "inactive"}, {"smiles": "CC(C)(c1ccc(O)c(-c2ccccc2)c1)c1ccc(O)c(-c2ccccc2)c1", "Potency": "63.3 µM (active)"}, {"smiles": "N#Cc1ccc(O)cc1", "Potency": "inactive"}, {"smiles": "C1CCC2CCCCC2C1", "note": "(stereo not drawn)", "Potency": "inactive"}, {"smiles": "CC1(C)CC/C(=C/c2ccc(Cl)cc2)C1(O)Cn1cncn1", "note": "(stereo not drawn)", "Potency": "12.6 µM (active)"}, {"smiles": "CCCN(CC)CC1COC2(CCC(C(C)(C)C)CC2)O1", "note": "(stereo not drawn)", "Potency": "12.6 µM (active)"}, {"smiles": "Cc1ccc(CCl)cc1", "Potency": "inactive"}, {"smiles": "CCc1ccccc1C", "Potency": "inactive"}]}, {"biological_target": "Cytochrome P450 2C19 (Homo sapiens) (UniProt P33261)", "sequence (P33261 whole entry, looked up)": "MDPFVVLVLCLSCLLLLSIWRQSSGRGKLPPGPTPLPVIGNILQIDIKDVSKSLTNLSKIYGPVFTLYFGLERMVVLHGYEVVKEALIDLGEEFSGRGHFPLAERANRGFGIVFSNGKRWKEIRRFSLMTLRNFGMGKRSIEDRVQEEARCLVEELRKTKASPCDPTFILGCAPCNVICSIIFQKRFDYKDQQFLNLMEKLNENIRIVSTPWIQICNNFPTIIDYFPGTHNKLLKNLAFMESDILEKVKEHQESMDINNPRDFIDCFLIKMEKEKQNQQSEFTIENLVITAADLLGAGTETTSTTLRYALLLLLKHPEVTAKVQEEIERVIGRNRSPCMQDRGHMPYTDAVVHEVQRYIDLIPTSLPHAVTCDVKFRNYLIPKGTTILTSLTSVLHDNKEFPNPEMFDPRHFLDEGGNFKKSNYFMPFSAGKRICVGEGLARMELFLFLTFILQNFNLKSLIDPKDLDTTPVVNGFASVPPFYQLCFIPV", "assay": "Cytochrome P450 Family 2 Subfamily C Member 19 (CYP2C19) small molecule antagonists: luciferase reporter qHTS assay (AID 1671197); also: nearly all actives have a fitted effect of over 65% in size", "conditions": "P450-Glo CYP2C19 enzyme, luciferin luminescence, 1 h; series mostly up to 115 µM", "in_short": "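Inhibition of CYP2C19 was scored from loss of luminescence in a P450-Glo proluciferin substrate assay, NADPH-started and run 1 h at 37C, with ketoconazole as positive control.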", "values": [{"smiles": "Nc1ccc(Sc2ccc(N)cc2)cc1", "Potency": "5.03 µM (active)"}, {"smiles": "Oc1ccccc1Br", "Potency": "inactive"}, {"smiles": "COc1ccc(N)cc1N", "Potency": "732 nM (active) and 3.83 µM (active)"}, {"smiles": "CC(C)CCCCCOC(=O)c1ccccc1C(=O)OCCCCCC(C)C", "Potency": "39.5 µM (active)"}, {"smiles": "O=[N+]([O-])c1c2ccccc2cc2ccccc12", "Potency": "11.1 µM (active)"}, {"smiles": "S=C=Nc1cccc2ccccc12", "Potency": "2.8 µM (active)"}, {"smiles": "CC(C)C(=O)Cl", "Potency": "inactive"}, {"smiles": "O=C(O)c1cc[c]([Hg][Cl])cc1", "Potency": "7.1 µM (active)"}, {"smiles": "O=C/C(Cl)=C(/Cl)C(=O)O", "Potency": "inactive"}, {"smiles": "CC(=[OH+])/C=C(/C)[O-].CC(=[OH+])/C=C(\\C)[O-].CC(=[OH+])/C=C(\\C)[O-].[Al]", "Potency": "inactive"}, {"smiles": "CCOC(=O)C1(c2ccccc2)CCN(CCC(C#N)(c2ccccc2)c2ccccc2)CC1", "Potency": "9.77 µM (active)"}, {"smiles": "CCOP(=O)(NC(C)C)Oc1ccc(SC)c(C)c1", "note": "(stereo not drawn)", "Potency": "1.59 µM (active)"}, {"smiles": "Oc1ccc2ccc3cccc4ccc1c2c34", "Potency": "20 µM (active)"}, {"smiles": "CN(CCCC(O)c1cccnc1)N=O", "note": "(stereo not drawn)", "Potency": "inactive"}, {"smiles": "C[C@]12CC[C@@H]3c4ccc(OC(=O)N(CCCl)CCCl)cc4CC[C@H]3[C@@H]1CC[C@@H]2O", "Potency": "inactive"}, {"smiles": "COc1ccc(/C(=C/C(=O)N2CCOCC2)c2ccc(Cl)cc2)cc1OC", "Potency": "56.4 µM (active)"}, {"smiles": "CC(C)[C@H](C(=O)OC(C#N)c1cccc(Oc2ccccc2)c1)c1ccc(OC(F)F)cc1", "note": "(stereo partly drawn)", "Potency": "17.8 µM (active)"}, {"smiles": "O=[N+]([O-])c1ccc2ccc3cccc4ccc1c2c34", "Potency": "inactive"}, {"smiles": "Oc1ccc(C2(c3ccc(O)cc3)c3ccccc3-c3ccccc32)cc1", "Potency": "25.2 µM (active)"}, {"smiles": "N#CSCSC#N", "Potency": "72.6 µM (active)"}, {"smiles": "BrCBr", "Potency": "inactive"}, {"smiles": "ClC(Cl)=C(c1ccc(Cl)cc1)c1ccc(Cl)cc1", "Potency": "409 nM (active) and 710 nM (active)"}, {"smiles": "CC(Cl)CN(C)C", "note": "(stereo not drawn)", "Potency": "inactive"}, {"smiles": "O=C1C=CC(=O)c2ccccc21", "Potency": "14.2 µM (active)"}, {"smiles": "C[C@]12CC[C@H](O)C[C@H]1CC[C@@H]1[C@@H]2C[C@@H](O)[C@]2(C)[C@@H](C3=CC(=O)OC3)CC[C@]12O", "Potency": "inactive"}, {"smiles": "COc1ccc(OC)c(CC(C)N)c1", "note": "(stereo not drawn)", "Potency": "inactive"}, {"smiles": "CCCCOP(=O)(CCCC)OCCCC", "Potency": "11.2 µM (active)"}, {"smiles": "CC(C)(c1ccc(O)c(-c2ccccc2)c1)c1ccc(O)c(-c2ccccc2)c1", "Potency": "17.8 µM (active)"}, {"smiles": "N#Cc1ccc(O)cc1", "Potency": "89.4 µM (active)"}, {"smiles": "C1CCC2CCCCC2C1", "note": "(stereo not drawn)", "Potency": "inactive"}, {"smiles": "CC1(C)CC/C(=C/c2ccc(Cl)cc2)C1(O)Cn1cncn1", "note": "(stereo not drawn)", "Potency": "0.223 µM (active)"}, {"smiles": "CCCN(CC)CC1COC2(CCC(C(C)(C)C)CC2)O1", "note": "(stereo not drawn)", "Potency": "11.2 µM (active)"}, {"smiles": "Cc1ccc(CCl)cc1", "Potency": "inactive"}, {"smiles": "CCc1ccccc1C", "Potency": "inactive"}]}]}
